The text below walks through data of PubChem BioAssay (EPA / NIEHS).

Records with an inconclusive call do not appear. A structure can be active in one record and inactive in another. Activity calls are given as the source filed them. How the source made its calls: active means hit-call score of the fitted dose curve at least 0.9, where 1 is the maximum; inconclusive means response in the unintended direction; inactive means score below 0.9.

This test in a line: ACEA_AR_agonist_AUC_viability: ACEA Biosciences xCELLigence Real-Time Cell Analysis on Androgen Receptor Agonism for Viability (AID 2283775).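 On AC50: viability read 80 hours after compound addition.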 How it is done: ACEA_AR_agonist is a cell-based, single-readout assay that uses 22Rv1, a human prostate cancer cell line, with measurements taken at 80 hours after chemical dosing in a 384-well plate, although TO5 and TO6 (mc0.srcf) used a 96-well plate. Differences in plate size can be ignored given data normalization.ACEA_AR_80hr is one of two assay component(s) measured or calculated from the ACEA_AR assay. It is designed to make measurements of real-time cell-growth kinetics, a form of growth reporter, as detected with electrical impedance signals by Real-Time Cell Electrode Sensor (RT-CES) technology.Data from the assay component ACEA_AR_AUC_viability was analyzed in the positive analysis fitting direction relative to DMSO as the negative control and baseline of activity. Using a type of growth reporter, loss-of-signal activity can be used to understand changes in the viability. Furthermore, this assay endpoint can be referred to as a secondary readout, because this assay has produced multiple assay endpoints where this one serves a viability function. To generalize the intended target to other relatable targets, this assay endpoint is annotated to the cell cycle intended target family, where the subfamily is cytotoxicity.
The xCELLigence system Multi-E-Plate stations were used to measure the time-dependent response to chemicals. Each compound was tested in an eight-point, 1:4 serial dilution series starting at a maximum final concentration of 100 uM. A maximum starting concentration of 0.5% DMSO was present in the 100 uM chemical samples and was diluted along with the test article dilution series. The screen was performed in biological duplicate using two separate, 96-well, E-Plates 96 for each dilution series (n = 2). Positive controls (MG132 and testosterone) and a negative control (assay media) were tested in quadruplicate on each testing plate. Then, 0.5% and 0.125% DMSO were tested in duplicates in each plate to serve as solvent controls for the 2 highest concentrations of testing compounds: 100 uM and 25 uM. Reference compounds were tested with 8 concentrations with 1:5 serial dilutions. All screening was carried out by ACEA Biosciences, Inc. (San Diego, CA). 22Rv1 cells purchased from ATCC were maintained in media supplemented with 10% fetal bovine serum (FBS). Before screening, 22Rv1 cells were preconditioned in assay medium. Cells were then detached and seeded in E-Plates 96 in assay medium. After overnight monitoring of growth once every hour, compounds were added to […] cells and remained in the medium until the end of the experiment. Cellular responses were then recorded once every 5 min for the first 5 h, and once every hour for an additional 100 h.
For `CCNc1nc(Cl)nc(NC(C)C)n1`, the compound was called inactive.

In the case of `CCOC(=O)C(Cl)Cc1cc(-n2nc(C)n(C(F)F)c2=O)c(F)cc1Cl` (stereo not given), the call was inactive.

For orientation: AC50 means the midpoint of the concentration-response curve, whichever way the signal moves. In the case of `COC(=O)C(C)Oc1ccc(Oc2ccc(Cl)cc2Cl)cc1` (stereo not given), the AC50 is 50 µM (active).

Take `O=C(O)c1nc(Cl)ccc1Cl`: the result was inactive.

For `C#CCOS(=O)OC1CCCCC1Oc1ccc(C(C)(C)C)cc1` (stereo not given), the AC50 was 44.7 µM (active).

For `CCOP(=S)(OCC)SCn1c(=O)oc2cc(Cl)ccc21`, the AC50 is 91.5 µM (active).

Regarding `CCCCC(CC)COC(=O)c1ccccc1C(=O)OCC(CC)CCCC` (stereo not given), the half-maximal activity concentration (AC50) was 50 µM (active).

Turning to `C=CC1(C)OC(=O)N(c2cc(Cl)cc(Cl)c2)C1=O` (stereo not given), the AC50 is 38.5 µM (active).

On to `CNC(=S)S`, for which the outcome was inactive.

Take `Oc1ccccc1-c1ccccc1`: the half-maximal activity concentration (AC50) is 50 µM (active) and the compound was classed as inactive.

With `CCNc1nc(Cl)nc(NCC)n1`, the compound was called inactive.

Regarding `CCCCNC(=O)OCC#CI`, the AC50 was 11.6 µM (active).

With `CON(C)C(=O)Nc1ccc(Cl)c(Cl)c1`, the compound was classed as inactive.

Consider `COP(=S)(OC)Oc1nc(Cl)c(Cl)cc1Cl`, for which the call was inactive.

In the case of `CCCCNC(=O)n1c(NC(=O)OC)nc2ccccc21`, the AC50 is 45.6 µM (active).

As for `CCON=C(CC)C1=C(O)CC(c2c(C)cc(C)cc2C)CC1=O` (stereo not given), the compound was called inactive.

For the compound `CCCCOC(=O)c1ccccc1C(=O)OCCCC`, the AC50 was 77.2 µM (active).

On to `CS/C(C)=N/OC(=O)N(C)SN(C)C(=O)O/N=C(\C)SC`, for which the half-maximal activity concentration (AC50) was 79.6 µM (active).

On to `CCOc1cc(Oc2ccc(C(F)(F)F)cc2Cl)ccc1[N+](=O)[O-]`, for which the AC50 is 22.8 µM (active).

Turning to `COC(=O)N(OC)c1ccccc1COc1ccn(-c2ccc(Cl)cc2)n1`, the concentration at half-maximal activity (AC50) is 25.9 µM (active).

For the compound `C=CCC1=C(C)C(OC(=O)C2C(C=C(C)C)C2(C)C)CC1=O` (stereo not given), the AC50 is 52.5 µM (active).

For the compound `CCCC1COC(Cn2cncn2)(c2ccc(Cl)cc2Cl)O1` (stereo not given), the compound was called inactive.

In the case of `Fc1ccc(Oc2ccnc3cc(Cl)cc(Cl)c23)cc1`, the AC50 is 76.3 µM (active).

Turning to `CCOC(=O)CC(SP(=S)(OC)OC)C(=O)OCC` (stereo not given), the concentration at half-maximal activity (AC50) was 92.5 µM (active).

Regarding `COC(=O)C=C(C)OP(=O)(OC)OC`, the concentration at half-maximal activity (AC50) was 29.8 µM (active).

Consider `O=C(Nc1ccccc1)Nc1ccnc(Cl)c1`, for which the AC50 was 39.1 µM (active).

Regarding `N#CC(CCc1ccc(Cl)cc1)(Cn1cncn1)c1ccccc1` (stereo not given), the half-maximal activity concentration (AC50) was 50 µM (active).

As to `CN(C)C(=S)SSC(=S)N(C)C`, the AC50 was 20 µM (active).

With `CO/C=C(/C(=O)OC)c1ccccc1Oc1cc(Oc2ccccc2C#N)ncn1`, the concentration at half-maximal activity (AC50) was 46.7 µM (active).

For `COc1ccc(C(c2ccc(OC)cc2)C(Cl)(Cl)Cl)cc1`, the half-maximal activity concentration (AC50) is 80.8 µM (active).

Take `CC(C)Oc1cc(-n2nc(C(C)(C)C)oc2=O)c(Cl)cc1Cl`: the AC50 is 50 µM (active).

With `CC1COC(Cn2cncn2)(c2ccc(Oc3ccc(Cl)cc3)cc2Cl)O1` (stereo not given), the AC50 was 44.8 µM (active).

Consider `CCc1nn(C)c(C(=O)NCc2ccc(C(C)(C)C)cc2)c1Cl`, for which the concentration at half-maximal activity (AC50) is 25.3 µM (active).

As to `C=CCC1=C(C)[C@@H](OC(=O)[C@@H]2[C@@H](C=C(C)C)C2(C)C)CC1=O`, the AC50 is 66.9 µM (active).

`OC(c1ccc(Cl)cc1)(c1cncnc1)c1ccccc1Cl` (stereo not given): the AC50 was 72 µM (active).

As for `Cc1cc(Cl)ccc1OCC(=O)O`, the call was inactive.

As for `CC(Oc1ccc(Cl)cc1Cl)C(=O)O` (stereo not given), the result was inactive.

For `N#Cc1nn(-c2c(Cl)cc(C(F)(F)F)cc2Cl)c(N)c1S(=O)C(F)(F)F` (stereo not given), the AC50 is 40.6 µM (active).

On to `Cc1ccc(-c2c(Cl)nc(C#N)n2S(=O)(=O)N(C)C)cc1`, for which the AC50 was 19.2 µM (active).
